Source: PubChem BioAssay AID652106 (National Center for Advancing Translational Sciences (NCATS), 2013)
The campaign covered roughly 370,000 compounds. About 500 (0.14%) were called active. Roughly 2% stayed inconclusive and do not appear here. Calls come from the whole dose curve; as a rule, active = well fitted activation curve with a large enough effect; inconclusive = small, poorly fitted or top-dose-only effect; inactive = no such curve, though single readings can be large or run the other way. The sample as a whole holds a higher share of actives than the screen did.

Experiment: qHTS of alpha-syn Inhibitors; note: nearly all actives have a fitted effect of over 65% in size; for growth rescue (activation): % of control where 0% means no effect
Settings: Yeast expressing alpha-synuclein, BacTiter-Glo, 24 h; Potency: growth rescue; series mostly up to 46.1 µM; growth rescue (activation): at the top concentration
Excerpt: The goal of this project is to identify new chemical probes capable of reversing the toxicity associated with the Parkinson disease-related protein, alpha-synuclein. Compounds will be selected on their ability to restore growth in yeast cells expressing toxic levels of alpha-synuclein. These compounds will provide a complementary approach to deciphering the tangled mechanisms of toxicity and protection that we have uncovered through genome-wide genetic screens and are beginning to uncover in a large-scale proteomics analysis with mass spectroscopy. To this end, a miniaturized assay was developed to be screened against the Molecular Libraries Small Molecule Repository (MLSMR) to discover alpha-synuclein inhibitors. Please note that in the set-up this yeast-based assay compounds that inhibit as alpha-syn, have a read-out as activators. NIH Chemical Genomics Center [NCGC] NIH Molecular Libraries Probe Centers Network [MLPCN] MLPCN Grant: NS060957 Assay Submitter (PI): Susan Lindquist, Whitehead Institute/MIT
Dispense 2.5 microL yeast galactose medium per 1536-well plate, pin compound, dispense 2.5 microL alpha-synuclein expressing yeast in galactose medium at OD600=0.02 (pregrown in raffinose medium to mid-log phase) per well, incubate for 24 hr at 30 deg C, and cell growth will be measured using 5 microL of Bactiter/Glo reagent to entire plate and read using Luminescence Protocol in ViewLux.
Potency is the fitted concentration of half-maximal effect.

SMILES | Potency | growth rescue (activation)
CC(=O)c1c(O)c(C)c(O)c(Cc2c(O)c3c(c(C(=O)/C=C/c4ccccc4)c2O)OC(C)(C)C=C3)c1O | inactive | –
c1ccc(Cc2nn3c(Cn4cnc5ccccc54)nnc3s2)cc1 | – | -33.2% (inactive)
N#Cc1c(Cl)c(Cl)c(Cl)c(C#N)c1Cl | – | -87.2% (inactive)
Cc1ncoc1C(=O)NCC1=C(c2cccc3ccccc23)C[C@@H]2CC[C@H]1N2Cc1ccco1 | – | 24.8% (inactive)
CC(=O)NCC1=C(c2ccc3ccccc3c2)C[C@@H]2CC[C@H]1N2Cc1ccco1 | – | -5.06% (inactive)
C[C@@H]1C[C@@H]2O[C@H]2/C=C\C=C\C(=O)Cc2c(Cl)c(O)cc(O)c2C(=O)O1 | 7.94 µM (active) | –
COc1ccc(NC(=O)Nc2cccc3cccnc23)cc1 | – | -35.2% (inactive)
O=C(NCC1=C(c2ccc3ccccc3c2)C[C@@H]2CC[C@H]1N2Cc1ccco1)c1cccs1 | 3.55 µM (active) | –
O=C(O)/C=C/c1ccc2c(c1)OCO2 | – | 6.25% (inactive)
